From PubChem BioAssay (NCATS)
Records with an inconclusive call do not appear. Active and inactive are the calls of the source. Unless noted, the call rests on the fitted dose curve; in most records, active means well fitted curve in either direction with a large enough effect (not every such curve was filed as active); inconclusive means small, poorly fitted or top-dose-only effect, or another doubt; inactive means flat fitted curve, though single readings scatter.

Legend:
[1] = biological target: Lysosomal acid glucosylceramidase (Homo sapiens) (UniProt P04062); assay: Glucocerebrosidase-p2 (AID 348; in the data active means potency below about 10 µM; further: potency means the concentration at half of the fitted maximal effect); conditions: purified GBA, blue fluorogenic substrate, 40 min
Lysosomal acid glucosylceramidase (Homo sapiens), sequence (P04062 whole entry, looked up): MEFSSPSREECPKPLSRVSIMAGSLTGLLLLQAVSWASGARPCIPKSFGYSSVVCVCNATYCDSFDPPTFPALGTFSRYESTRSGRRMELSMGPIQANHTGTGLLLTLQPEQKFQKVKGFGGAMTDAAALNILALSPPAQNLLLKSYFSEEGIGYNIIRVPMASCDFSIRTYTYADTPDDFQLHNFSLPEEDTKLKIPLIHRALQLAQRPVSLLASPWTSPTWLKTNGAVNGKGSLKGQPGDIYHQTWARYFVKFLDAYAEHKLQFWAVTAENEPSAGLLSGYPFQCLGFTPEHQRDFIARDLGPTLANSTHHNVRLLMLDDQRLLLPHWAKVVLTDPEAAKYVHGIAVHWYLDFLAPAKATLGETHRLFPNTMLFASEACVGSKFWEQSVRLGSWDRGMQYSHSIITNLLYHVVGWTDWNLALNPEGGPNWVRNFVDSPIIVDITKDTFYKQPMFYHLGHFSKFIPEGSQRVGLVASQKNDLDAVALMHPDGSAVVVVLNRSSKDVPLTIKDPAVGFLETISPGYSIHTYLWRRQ
Summary of the method: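 Compounds titrated from 0.6 nM upwards against 0.2 nM enzyme in pH 5.9 citric acid/KH2PO4, taurocholate, tween-20; blue fluorogenic substrate 80 uM, 40 min room temperature, stopped and read Ex 365/Em 440 for AC50.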

[2] = AP1 Signaling Pathway (AID 357); conditions: ME-180 AP-1-bla reporter, EGF-induced, beta-lactamase ratio, 5 h; at 7.69 µM (top of the series) unless noted;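 further: ME-180 reporter cells stimulated with EGF at its EC50 level; on the % scale 0 is the no-effect control and ±100 the full control effect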
Summary of the method: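 First, ME-180 AP-1-bla cells were cultured overnight at 37 °C in low-serum Opti-MEM. Next, titrated compounds with EC50 EGF were incubated 5 hours. Finally, CCF4 was added for 2.5 hours and the 460/530 nm ratio recorded.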

[3] = biological target: Cytochrome P450 1A2 (Homo sapiens) (UniProt P05177); assay: p450-cyp1a2 (AID 410; calls by dose curve; further: potency means the concentration at half of the fitted maximal effect;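 on activity change, negative = inhibition: -100% = full effect of reference inhibitor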); conditions: recombinant CYP1A2, luciferin-ME demethylation, luminescence; series mostly up to 11.4 µM
Cytochrome P450 1A2 (Homo sapiens), sequence (P05177 whole entry, looked up): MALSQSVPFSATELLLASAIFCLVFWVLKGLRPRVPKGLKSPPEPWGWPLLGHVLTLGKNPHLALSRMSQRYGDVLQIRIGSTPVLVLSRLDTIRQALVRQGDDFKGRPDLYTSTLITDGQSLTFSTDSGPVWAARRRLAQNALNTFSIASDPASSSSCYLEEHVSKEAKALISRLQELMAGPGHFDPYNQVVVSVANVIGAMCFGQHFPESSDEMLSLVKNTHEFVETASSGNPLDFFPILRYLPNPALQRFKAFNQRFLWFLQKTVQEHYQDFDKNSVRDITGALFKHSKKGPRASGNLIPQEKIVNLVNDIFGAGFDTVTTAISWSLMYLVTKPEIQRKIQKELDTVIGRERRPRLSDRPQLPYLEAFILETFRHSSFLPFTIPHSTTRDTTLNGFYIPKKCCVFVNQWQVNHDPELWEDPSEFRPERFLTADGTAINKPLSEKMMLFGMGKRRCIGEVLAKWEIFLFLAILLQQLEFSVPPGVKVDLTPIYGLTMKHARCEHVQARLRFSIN
Summary of the method: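 20nM CYP1A2 with 100uM Luciferin-ME (at Km) in 100mM KPO4; compound preincubated 10 min, NADPH regeneration added, 60 min at room temperature. Luciferin quantified by luminescence after detection reagent; normalized to 57 uM furafylline.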

[4] = NFAT Signaling Pathway (AID 444); conditions: Jurkat NFAT-bla M1, carbachol, beta-lactamase ratio, 5 h; at 7.69 µM (top of the series) unless noted;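 further: carbachol stimulus at about its EC50 of 1 µM final; on the % scale 0 is the no-effect control and ±100 the full control effect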
Summary of the method: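 Jurkat cells carrying an NFAT-driven β-lactamase reporter and co-transfected muscarinic M1 receptor were treated with compound plus carbachol (1 uM final, an EC50 level) for 5 h at 37 °C. CCF4 loading followed for 1 h at RT; 460/530 nm ratio gave %activity.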

[5] = Stat Signaling Pathway (AID 446); conditions: ME-180 SIE beta-lactamase reporter, IL-6 stimulated, 5 h; at 7.69 µM (top of the series) unless noted;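 further: ME-180 cervical cancer cells given 40 pM IL-6 alongside compound; SIE-controlled beta-lactamase reporter measured as 460/530 nm FRET emission ratio; on the % scale 0 is the no-effect control and ±100 the full control effect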
Summary of the method: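 Reporter line: ME-180 cervical carcinoma, SIE-beta-lactamase. Treatment: compound with 40 pM IL-6, 5 hrs, 37 C, in low-serum OPTI-MEM with 10 mM HEPES pH 7.3. Detection: 460/530 nm fluorescence.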

[6] = biological target: Glucocorticoid receptor (Homo sapiens) (UniProt P04150); assay: GR-GFP Redistribution (AID 450;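 active means compounds whose dose series gives a full or clear partial fitted curve of increased nuclear translocation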; further: potency means the concentration at half of the fitted maximal effect); conditions: U2OS GR-GFP nuclear translocation, laser cytometry, 2 h
Glucocorticoid receptor (Homo sapiens), sequence (P04150 whole entry, looked up, the tested form may be a part): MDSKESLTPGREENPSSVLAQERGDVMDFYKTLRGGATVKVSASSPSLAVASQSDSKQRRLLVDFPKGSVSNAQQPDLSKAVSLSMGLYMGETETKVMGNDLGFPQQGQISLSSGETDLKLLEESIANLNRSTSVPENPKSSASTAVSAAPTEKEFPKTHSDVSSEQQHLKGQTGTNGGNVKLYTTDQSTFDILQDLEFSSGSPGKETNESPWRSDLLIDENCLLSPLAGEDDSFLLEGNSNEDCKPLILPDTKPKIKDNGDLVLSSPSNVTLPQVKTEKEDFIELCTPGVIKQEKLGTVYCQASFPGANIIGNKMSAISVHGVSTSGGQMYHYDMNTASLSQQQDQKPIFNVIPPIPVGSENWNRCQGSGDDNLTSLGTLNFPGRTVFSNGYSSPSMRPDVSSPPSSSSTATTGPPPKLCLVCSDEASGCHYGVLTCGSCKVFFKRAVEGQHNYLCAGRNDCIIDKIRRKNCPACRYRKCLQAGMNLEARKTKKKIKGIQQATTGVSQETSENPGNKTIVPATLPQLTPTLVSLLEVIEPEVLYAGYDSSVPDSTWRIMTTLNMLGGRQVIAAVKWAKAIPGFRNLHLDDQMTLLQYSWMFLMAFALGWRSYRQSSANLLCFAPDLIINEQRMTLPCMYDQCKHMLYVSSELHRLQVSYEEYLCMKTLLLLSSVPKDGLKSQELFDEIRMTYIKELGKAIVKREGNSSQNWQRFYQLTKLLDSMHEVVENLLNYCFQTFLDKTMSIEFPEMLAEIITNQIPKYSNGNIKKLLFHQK

[7] = biological target: Glucocorticoid receptor (Homo sapiens) (UniProt P04150); assay: GR-EFC Redistribution (AID 451; calls by dose curve; further: potency means the concentration at half of the fitted maximal effect); conditions: CHO-K1 GR-EFC translocation, beta-gal luminescence, 2 h
Summary of the method: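 CHO-K1 cells stably expressing nuclear-localized β-gal enzyme acceptor and GR fused C-terminally to the enzyme donor fragment; ligand-driven nuclear translocation restores β-gal by complementation. Compounds titrated up to 46 uM final, 2 h at 37 °C; luminescence read.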

[8] = biological target: Mitogen-activated protein kinase 10 (Mus musculus) (UniProt Q61831); assay: JNK3 AlphaScreen Assay (AID 530); conditions: JNK3 lysate, c-Jun phosphorylation; series mostly up to 11.4 µM;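 further: kinase came from lysate of stimulated human HepG2 cells; signal reports phosphorylation of biotinylated GST-cJun 1-79 at Ser73 with 10 µM ATP; on the % scale 0 is the no-effect control and ±100 the full control effect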
Summary of the method: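 Inhibitors reduce antibody binding to phosphorylated biotin-cJun, lowering AlphaScreen luminescence. Lysates from HepG2 cells pre-activated by IL-1beta plus TNF-alpha supplied JNK3; compounds were titrated.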

[9] = biological target: 3',5'-cyclic-AMP phosphodiesterase 4B (Homo sapiens) (UniProt Q07343); assay: qHTS Assay for Inhibitors of PDE-IV (AID 607; active means well fitted activation curve with a large enough effect in the main read-out, with a control signal flat, not every such curve was filed as active; further: % of control where 0% means no effect); conditions: HEK293 ACTOne CNG channel cells, membrane potential fluorescence; series mostly up to 22.9 µM
3',5'-cyclic-AMP phosphodiesterase 4B (Homo sapiens), sequence (Q07343 whole entry, looked up): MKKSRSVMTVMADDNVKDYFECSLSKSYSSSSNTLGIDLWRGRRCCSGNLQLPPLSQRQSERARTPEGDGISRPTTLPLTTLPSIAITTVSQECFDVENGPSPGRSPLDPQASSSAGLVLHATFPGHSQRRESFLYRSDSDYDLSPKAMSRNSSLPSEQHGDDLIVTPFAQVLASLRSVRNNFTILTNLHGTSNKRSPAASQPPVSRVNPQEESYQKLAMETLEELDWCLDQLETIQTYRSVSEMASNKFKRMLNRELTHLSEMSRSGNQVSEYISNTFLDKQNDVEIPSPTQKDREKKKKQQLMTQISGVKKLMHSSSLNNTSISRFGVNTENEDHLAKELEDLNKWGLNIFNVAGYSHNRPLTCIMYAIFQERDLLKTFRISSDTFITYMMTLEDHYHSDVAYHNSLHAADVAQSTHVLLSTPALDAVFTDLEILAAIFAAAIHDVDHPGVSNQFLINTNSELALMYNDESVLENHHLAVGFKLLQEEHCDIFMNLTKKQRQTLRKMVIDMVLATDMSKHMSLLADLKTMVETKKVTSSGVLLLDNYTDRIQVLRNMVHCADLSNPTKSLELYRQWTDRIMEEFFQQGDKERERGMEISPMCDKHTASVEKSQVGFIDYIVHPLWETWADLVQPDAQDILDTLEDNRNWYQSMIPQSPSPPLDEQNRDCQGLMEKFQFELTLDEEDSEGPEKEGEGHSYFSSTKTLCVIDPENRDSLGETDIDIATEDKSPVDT
Summary of the method: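 Cell-based read-out of cAMP via a modified cyclic nucleotide-gated channel and membrane potential dye (535/590 nm) in HEK293 cells expressing PDE4 endogenously. Compounds tested up to 22.9 uM final; 100 uM RO 20-1724 reference.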

N[C@@H](Cc1cccc([N+](=O)[O-])c1)C(=O)O
inactive: Potency [1] > 11.4 µM | activity change, negative = inhibition [2] -0.119% | Potency [3] | activity change, negative = inhibition [4] 0.16% | activity, negative = inhibition [5] 0.761% | Potency [6] > 46 µM | Potency [7] > 9.22 µM | Potency [8] | Potency [9]

C[N+]1([C@H](CO)Cc2c[nH]c3ccccc23)Cc2ccccc2C1
inactive: Potency [1] > 11.4 µM | activity change, negative = inhibition [2] -7.62% | Potency [3] | activity change, negative = inhibition [4] -15.6% | activity, negative = inhibition [5] 13.4% | Potency [6] > 46 µM | Potency [7] > 9.22 µM | Potency [8] | Potency [9]

COc1ccc2nccc(SCC(=O)O)c2c1
active: Potency [3] 3.98 µM
inactive: Potency [1] > 11.4 µM | activity change, negative = inhibition [2] 7.58% | activity change, negative = inhibition [4] 6.79% | activity, negative = inhibition [5] -2.7% | Potency [6] > 46 µM | Potency [7] > 9.22 µM | Potency [8] | Potency [9]

CCC[C@H](Sc1nc(N)nc2nc[nH]c12)C(=O)O
inactive: Potency [1] > 11.4 µM | activity change, negative = inhibition [2] -8.03% | Potency [3] | activity change, negative = inhibition [4] -19.8% | activity, negative = inhibition [5] 6.16% | Potency [6] > 46 µM | Potency [7] > 9.22 µM | Potency [8] | Potency [9]

NCS(=O)(=O)O
inactive: Potency [1] > 11.4 µM | activity change, negative = inhibition [2] -4.59% | activity change, negative = inhibition [3] -5.6% [at 2.29 µM] | activity change, negative = inhibition [4] 2.65% | activity, negative = inhibition [5] -0.0948% | Potency [6] > 46 µM | Potency [7] > 9.22 µM | Potency [8] | Potency [9]

O=C(O)CC[C@]1(C(=O)O)CCC(=O)c2ccccc21
inactive: Potency [1] > 11.4 µM | activity change, negative = inhibition [2] 11.8% | Potency [3] | activity change, negative = inhibition [4] 4.42% | activity, negative = inhibition [5] 2.44% | Potency [6] > 46 µM | Potency [7] > 9.22 µM | Potency [8] | Potency [9]

CC1(C)OC[C@@H]2O[C@H](n3cnc4c(N)nc(Cl)nc43)[C@@H](OS(C)(=O)=O)[C@@H]2O1
inactive: Potency [1] > 11.4 µM | activity change, negative = inhibition [2] -1.96% | activity change, negative = inhibition [3] -14.5% [at 2.29 µM] | activity change, negative = inhibition [4] -7% | activity, negative = inhibition [5] -0.333% | Potency [6] > 46 µM | Potency [7] > 9.22 µM | Potency [8] | Potency [9]

O=C(O)[C@H](CCc1ccccn1)c1ccccc1
inactive: Potency [1] > 11.4 µM | activity change, negative = inhibition [2] -0.682% | Potency [3] | activity change, negative = inhibition [4] -1.01% | activity, negative = inhibition [5] 0.534% | Potency [6] > 46 µM | Potency [7] > 9.22 µM | Potency [8] | Potency [9]

Nc1ccc(N=Nc2c(S(=O)(=O)O)cc3ccccc3c2S(=O)(=O)O)cc1
inactive: Potency [1] > 11.4 µM | activity change, negative = inhibition [2] -5.64% | activity change, negative = inhibition [3] -20.9% [at 2.29 µM] | activity change, negative = inhibition [4] 11.9% | activity, negative = inhibition [5] 6.7% | Potency [6] > 46 µM | Potency [7] > 9.22 µM | Potency [8] | Potency [9]

CC(=O)[C@H]([C@@H](c1ccccc1)N1CCOCC1)N1CCOCC1
inactive: Potency [1] > 11.4 µM | activity change, negative = inhibition [2] 4% | Potency [3] | activity change, negative = inhibition [4] 15.1% | activity, negative = inhibition [5] 4.56% | Potency [6] > 46 µM | Potency [7] > 9.22 µM | Potency [8] | Potency [9]

NCC(=O)Nc1ccccc1
inactive: Potency [1] > 11.4 µM | activity change, negative = inhibition [2] 4.23% | activity change, negative = inhibition [4] 1.46% | activity, negative = inhibition [5] 4.18% | Potency [6] > 46 µM | Potency [7] > 9.22 µM | Potency [8] | Potency [9]
active: Potency [3] 2.51 µM

Cc1cc(Cc2cc(C)c(N)cc2N)c(N)cc1N
active: Potency [3] 2 µM
inactive: Potency [1] > 11.4 µM | activity change, negative = inhibition [2] -4.79% | activity change, negative = inhibition [4] -1.81% | activity, negative = inhibition [5] 1.49% | Potency [6] > 46 µM | Potency [7] > 9.22 µM | Potency [8] | Potency [9]

c1ccc(CCCNc2nnnc3ccccc23)cc1
active: Potency [3] 3.98 µM
inactive: Potency [1] > 11.4 µM | activity change, negative = inhibition [2] -4.34% | activity change, negative = inhibition [4] -23% | activity, negative = inhibition [5] -4.36% | Potency [6] > 46 µM | Potency [7] > 9.22 µM | Potency [8] | Potency [9]

Nc1nc(SCC(=O)O)[nH]c(=O)c1N
inactive: Potency [1] > 11.4 µM | activity change, negative = inhibition [2] 4.37% | Potency [3] | activity change, negative = inhibition [4] 10.6% | activity, negative = inhibition [5] 4.74% | Potency [6] > 46 µM | Potency [7] > 9.22 µM | Potency [8] | Potency [9]

Cc1cc([N+](=O)[O-])c(C)c(Br)c1C
inactive: Potency [1] > 11.4 µM | activity change, negative = inhibition [2] 3.15% | activity change, negative = inhibition [4] -7.3% | activity, negative = inhibition [5] 6.97% | Potency [6] > 46 µM | Potency [7] > 9.22 µM | Potency [8] | Potency [9]
active: Potency [3] 1 µM
